The record followed here is ChEMBL document CHEMBL4513216, “Probing the Open Global Health Chemical Diversity Library for Multistage-Active Starting Points for Next-Generation Antimalarials” (ACS Infect Dis, 2020).

The whole screen tested about 68,000 compounds, of which about 2,700 (4%) showed an effect of 50% or more. For the sample, strong results were picked, then their nearest neighbours and some compounds at random.

In this assay the test system is Plasmodium berghei. The assay is described as follows: Screen against P. berghei liver stage (PbLuc), transformed with Luciferase, at 2uM. The assay is classed as functional, HepG2. The following applies: tested at 2 uM.
Turning to `CN(Cc1ccco1)Cc1ccccc1CNC(=O)c1cnc[nH]1`, the INHIBITION came out at 21.27%.

For `COc1cccc(S(=O)(=O)NC(=O)CCC2CCCC2)c1`, the INHIBITION was 37.68%.

As to `O=C(Nc1ccc(Cl)cn1)c1nn(C2CCS(=O)(=O)C2)c2c1CCCC2` (configuration not stated), the INHIBITION is on record as 66.3%.

`CNC(=O)c1cccc(NC(=O)NC(C)c2cc(C)oc2C)c1C` (configuration not stated): the INHIBITION is given as 57.75%.

Regarding `CCc1c(C)nn2c(O)cc(C3CCN(C(=O)C4CC4)C3)nc12` (configuration not stated), the INHIBITION is 11.53%.

For `Cc1n[nH]c(C)c1CCCNCc1cn(CCC(N)=O)c2ccccc12`, the INHIBITION was 42.2%.

`CN(C)C(=O)CNC(=O)c1cc2ccccc2nc1N1CCCC1`: the INHIBITION was 8.74%.

As to `COc1ccccc1CCNC(=O)CNC1CCc2nc(C)nn2C1` (configuration not stated), the INHIBITION is listed as 35.56%.

With `O=C1[C@@H]2CCN(C3CCOCC3)C[C@@H]2OCCN1Cc1cccnc1`, the INHIBITION is listed as 4.08%.

For the molecule `Cc1cc(C)c2c(c1)NC(=O)C2CC(=O)O` (configuration not stated), the INHIBITION turned out to be 33.22%.

As to `Cc1cc(C)n(CC2(CNC(=O)C(c3ccccc3C)N(C)C)CC2)n1` (configuration not stated), the INHIBITION is on record as -14.49%.

On to `COc1cc2c(cc1-c1nc3c(cnn3C(C)C3CC3)[nH]1)OCO2` (configuration not stated), for which the INHIBITION is given as 67.28%.

For the molecule `Cn1ccnc1CN1CCN(Cc2ccc(C#N)cc2)CC1`, the INHIBITION came to -19.95%.

As for `CC(=O)NCc1cc2n(n1)CCN(Cc1ccccc1OC(F)(F)F)C2`, the INHIBITION is recorded as 27.52%.

Regarding `CCC(C)N(CCOC)Cc1nc2c(cnn2C)c(=O)[nH]1` (configuration not stated), the INHIBITION was determined as 29.19%.

Turning to `CCOc1ccccc1CNCC1CCN(CC(C)O)CC1` (configuration not stated), the INHIBITION was 21.43%.

Take `COc1c(CNCc2ccnc(N(C)C)c2)c(C(C)C)nn1C`: the INHIBITION came to 18.85%.

For the molecule `Cc1ccc(N(C)Cc2nnnn2C2CC2)c(C)c1`, the INHIBITION is on record as -11.28%.

Regarding `CC(C(=O)NCc1ccc(F)cc1)N(C)CCN1CCOCC1` (configuration not stated), the INHIBITION was found to be 10.71%.

For the molecule `COCC1c2c(cnn2C)CCN1Cc1ccsc1` (configuration not stated), the INHIBITION was -61.95%.

`Cn1cccc1CN1CCC2(CC1)CN(c1ncccn1)CCO2`: the INHIBITION is on record as -8.63%.

With `COCCN1CCC(c2nc3cc(C)ccc3[nH]2)CC1`, the INHIBITION is on record as 8.33%.

Consider `CC(C)(C)n1nc(C(=O)NC2CCN(CC(N)=O)CC2)cc1C1CC1`, for which the INHIBITION turned out to be 52.74%.

For `CNC(=O)[C@@]12CCO[C@@H]1CCN(Cc1ccc3c(c1)OCO3)C2`, the INHIBITION was 39.02%.

For the molecule `O=C(Nc1c(N2CCCC2)cccc1N1CCCC1)c1cnsn1`, the INHIBITION is 52.38%.

For `CN(CCc1ccncc1)Cc1nccn1Cc1ccccc1`, the INHIBITION is recorded as 33.78%.

For the molecule `CCc1nc(CN2CCCN(C(=O)C3CCOC3)CC2)cs1` (configuration not stated), the INHIBITION is given as 56.03%.

As for `O=C(N[C@@H]1CN[C@H]2CCCO[C@H]21)c1cccnc1`, the INHIBITION is 33.69%.

In the case of `Cn1c(N)nnc1SCc1c(F)cccc1Br`, the INHIBITION is given as -3.53%.

For `CCN(CC)C(=O)C(c1ccccc1)N1CCn2c(C)nnc2C1` (configuration not stated), the INHIBITION is given as 63.95%.

`CCOC(=O)N1CCN(c2nc(N)c3ccccc3n2)CC1`: the INHIBITION is recorded as -12.08%.

Consider `CNC(=O)CN1CCCC12CCN(C(=O)c1ccsc1)CC2`, for which the INHIBITION turned out to be 24.15%.

For the molecule `Cc1cnn(CC2CCCN2C(=O)c2cccc(CC#N)c2)c1` (configuration not stated), the INHIBITION is -17.11%.

Consider `Cn1cccc1C(=O)N1CC2(CCN(C(=O)c3cccnc3)C2)C1`, for which the INHIBITION was 21.77%.

In the case of `CCN(C(C)=O)c1nc(CN2CCN(c3nccs3)CC2)cs1`, the INHIBITION was 55.36%.

In the case of `COC(=O)c1sccc1S(=O)(=O)NCCC(O)c1ccco1` (configuration not stated), the INHIBITION came to 4.89%.

Turning to `Cc1ccn2ncc(C(=O)N3CCCC(c4noc(C)n4)C3)c2n1` (configuration not stated), the INHIBITION worked out at 50.52%.

On to `COc1cccc(CN(Cc2ccco2)Cc2[nH]cnc2C)c1`, for which the INHIBITION stood at 28.07%.

As for `CC(c1ccccc1)N(C)C(=O)CN1CCCc2cc(F)cc(F)c21` (configuration not stated), the INHIBITION was found to be 27.52%.

In the case of `O=C(c1ccoc1)N1CC[C@H]2C[C@@H](c3ccncn3)O[C@@H]2C1`, the INHIBITION is given as 43.71%.

Consider `CC(CS(C)(=O)=O)NCc1cc(Cl)ccc1F` (configuration not stated), for which the INHIBITION is given as 50.53%.

With `O=C1CCC2(CCCN(c3ncc(Cl)cc3F)C2)CN1CC1CC1` (configuration not stated), the INHIBITION came out at -31.23%.

`CC(C)c1ccc(OCC(=O)N(C)C)cc1`: the INHIBITION is reported as -32.48%.

Consider `CC(C)[C@@H]1CN(CC(=O)NCc2ccco2)C[C@H]1NS(=O)(=O)N(C)C`, for which the INHIBITION is given as -30.53%.

In the case of `OC1(CN2CCc3nnc(Cc4cccnc4)n3CC2)CCCNC1` (configuration not stated), the INHIBITION is 34.71%.

Regarding `CCOC(=O)c1ccc(NC(=O)c2c(O)nc3c(c2O)CCCC3)cc1`, the INHIBITION was found to be -23.02%.

For the molecule `Cc1csc(C2(NCc3csc(C4CC4)n3)CCCC2)n1`, the INHIBITION is reported as -9.69%.

On to `COc1cccc(CCC2CCCN(C(C)=O)C2)c1` (configuration not stated), for which the INHIBITION came out at 79.21%.

`CNC(=O)C1CCCN(C(=O)OC)C1` (configuration not stated): the INHIBITION was found to be -0.28%.

On to `CC(C)NC(=O)[C@@]12CCO[C@@H]1CCN(Cc1ccco1)C2`, for which the INHIBITION is recorded as 16.63%.

Regarding `CC(=O)N[C@@H]1CN(C(=O)CC2CC2)C[C@H]1O`, the INHIBITION is 53.16%.

As for `Cc1cc(N2CCN(Cc3ccccc3)CC(O)C2)nc(N)n1` (configuration not stated), the INHIBITION is 24.44%.
